Among all 360,000 compounds or so, about 1,800 (0.5%) were called active.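 Rule for the calls: active = mean inhibition of at least 75% with every replicate also reaching 75%; inconclusive = mean inhibition at least 75% but some replicate below; inactive = mean inhibition below 75%.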 The sample as a whole holds a higher share of actives than the screen did.
Assay: reduction of Shn3 3'UTR firefly luciferase signal, primary screen, Schnurri-3 inhibitor project, cell-based, Clone20 osteoblasts, set 2 (AID 588674);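 note: 0% = median of neutral control wells and 100% = pilot-screen positive control compound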
Conditions: Clone20 osteoblast Shn3 3'UTR firefly luciferase, 24 h; at 12.5 µM; hits give high values
In the case of `CC(=O)c1ccccc1NC(=O)CC1(CC(=O)O)CCCCC1`, the inhibition is reported as -24.1% (inactive). With `CC(=O)/C(=N\Nc1ccc(Cl)cc1Cl)Sc1cccc2cccnc12` the inhibition was 93% (active). For `Cc1cc(-n2nc(C)cc2C)n2ncc(-c3ccccc3)c2n1`, the inhibition was -43% (inactive). In the case of `NS(=O)(=O)c1ccc(NC(=O)COC(=O)c2ccco2)cc1`, the inhibition is reported as 2.57% (inactive). With `Fc1cccc2ncnc(OCc3ccccc3)c12` the inhibition was 18% (inactive). With `O=C(CN1C(=O)NC2(CCOc3ccccc32)C1=O)NCc1ccc(F)cc1` (centres undefined) the inhibition was -2.61% (inactive). With `Cc1cc(=O)c2ccc(NC(=O)c3ccccc3)cc2[nH]1` the inhibition was -6.37% (inactive). With `Cc1ccc(S(=O)(=O)N2C[C@]3(O)C[C@@H]4C(=O)N(c5ccccc5)C(=O)[C@@H]4C[C@]3(OC(=O)NC3CC3)C2)cc1` the inhibition was 7.81% (inactive). With `O=C(O)Cc1ccc(NCc2ccccc2Cl)cc1` the inhibition was -22.2% (inactive). With `Cc1ccc(COc2ccc(C(=O)NN)cc2)cc1` the inhibition was -0.097% (inactive). With `Cc1c(NC(=O)CSc2cccc3cccnc23)c(=O)n(-c2ccccc2)n1C` the inhibition was 19.9% (inactive). With `Fc1ccc2[nH]c3c(N4CCSCC4)ncnc3c2c1` the inhibition was 89.7% (active). For `CC(CN1CCCCC1)OC(=O)c1ccccc1Cl` (centres undefined), the inhibition was -3.13% (inactive). In the case of `CC(C)Cn1cnc2c(SCc3ccc(Cl)cc3)nc(N)nc21`, the inhibition is reported as 11.7% (inactive). For `O=C(CN1C(=O)NC2(CCOc3ccccc32)C1=O)Nc1cccc([N+](=O)[O-])c1` (centres undefined), the inhibition was 89.4% (active). With `CCn1nc(C)c(CNC(=O)C2CCC(=O)N(Cc3cccc(F)c3)C2)c1C` (centres undefined) the inhibition was -6.25% (inactive). For `O=C(N/N=C\c1ccc(Br)cc1)c1ccc(Cn2cccn2)o1`, the inhibition was -11.5% (inactive). In the case of `COc1ccc(Cc2nnc(N/N=C/c3ccccc3O)[nH]c2=O)cc1OC`, the inhibition is reported as 91.1% (active). For `CC(C)(C)Nc1nc(-c2ccccn2)nc2ccccc12`, the inhibition was 89.7% (active). For `Nc1ncnc2c1ncn2[C@@H]1O[C@H](C(=O)NCC(F)(F)F)[C@@H](O)[C@H]1O`, the inhibition was 2.47% (inactive). With `COc1ccccc1-n1c(SCC(=O)Nc2cccc(C(=O)O)c2)nnc1-c1ccccc1O` the inhibition was -11.2% (inactive). In the case of `CC(=O)N1CCOc2ccc(S(=O)(=O)N3CCN(c4cccc(C(F)(F)F)c4)CC3)cc21`, the inhibition is reported as 40.6% (inactive). For `CCCCN1CC(N2CCN(Cc3cccc(C)c3)CC2)CS1(=O)=O` (centres undefined), the inhibition was 4.01% (inactive). With `Cn1cc(CN2CCCC(CO)C2)c(-c2ccc(Oc3ccccc3)cc2)n1` (centres undefined) the inhibition was 6.06% (inactive). With `COc1cccc(CN(C)CC(=O)Nc2sc3c(c2C#N)CCC3)c1` the inhibition was -22.6% (inactive). For `Cc1[nH]c2ccccc2c1-c1ccc(Cl)nn1`, the inhibition was -0.142% (inactive). With `CCOC(=O)c1c(C)[nH]c(C2=NNC(=NC(C)COC)SC2)c1C` (centres undefined) the inhibition was -21.6% (inactive). For `Cn1c(=O)c2c(nc(NCCNC(=O)c3ccco3)n2Cc2ccccc2F)n(C)c1=O`, the inhibition was 12.8% (inactive). With `CC(=O)N1CCCc2cc(S(=O)(=O)N3CCCC(C(=O)N4CCN(c5cccc(Cl)c5)CC4)C3)ccc21` (centres undefined) the inhibition was 93% (active). In the case of `O=C1C=C(c2cc(C(F)(F)F)cc(C(F)(F)F)c2)C[C@@H](c2ccc3c(c2)OCO3)C1`, the inhibition is reported as 15% (inactive). In the case of `COc1cc(NC(=O)C2=C(C)OCCS2)c(Cl)cc1C(=O)NCCCN1CCCC(C)C1` (centres undefined), the inhibition is reported as -6.28% (inactive). With `Cc1cccc2sc(N(CCCN(C)C)C(=O)CCS(=O)(=O)c3ccccc3)nc12` the inhibition was 70.2% (inactive). For `O=C(NCCSCc1ccccc1)c1ccc(Cl)c(S(=O)(=O)N2CCOCC2)c1`, the inhibition was 10.8% (inactive). With `COc1ccccc1C(=O)NC(=S)Nc1ccc(N2CCOCC2)cc1` the inhibition was -4.89% (inactive). In the case of `COC(=O)Cc1ccc(OC(=O)C2CCN(S(=O)(=O)c3ccc(OC)c(OC)c3)CC2)cc1`, the inhibition is reported as -15.3% (inactive). For `COC(=O)C1C(=O)c2c([nH]c(C(=O)OCCSC)c2C)CC1C` (centres undefined), the inhibition was -58.5% (inactive). For `Cc1ccsc1C(=O)N[C@@H](C)c1nnc2ccccn12`, the inhibition was 1.01% (inactive). In the case of `O=C(NCC1CCCCC1)c1cc(S(=O)(=O)N2CCCCC2)ccc1N1CCOCC1`, the inhibition is reported as -9.53% (inactive). In the case of `COc1ccc(OC)c(Nc2nc(-c3ccc(O)c(O)c3)cs2)c1`, the inhibition is reported as 97.4% (active). With `Cc1ccc(-c2nc3ccc(Cl)cn3c2Cc2ccccc2)cc1` the inhibition was -75.7% (inactive). In the case of `Cc1ccc(-c2cn3cc(C)ccc3n2)cc1`, the inhibition is reported as 89% (active). With `Cc1ccccc1NC(=O)Cc1nc(COC(=O)C(C)(C)Oc2ccc(Cl)cc2)cs1` the inhibition was -2.77% (inactive). In the case of `OCCCNc1nccc(-c2cc(Nc3cccc(Cl)c3)ncn2)n1`, the inhibition is reported as 96.3% (active). For `COc1ccc(Cc2nnc(SC)[nH]c2=O)cc1`, the inhibition was -14% (inactive). For `COc1cccc(CNC(=O)C(=O)NCCC2CCCCN2S(=O)(=O)c2ccc(C)cc2)c1` (centres undefined), the inhibition was 13.1% (inactive). With `O=C1c2ccccc2[C@@H]2C[C@@H](O)[C@H](Nc3ccccc3Cl)CCN12` the inhibition was 55.5% (inactive). For `O=c1c2ccccc2nc2n1C(CSCc1cccc(C(F)(F)F)c1)CS2` (centres undefined), the inhibition was 92.5% (active). For `COC(=O)c1sc(C(F)(F)F)c(-c2ccccc2)c1S(=O)(=O)N(C)C`, the inhibition was 10.9% (inactive). In the case of `COc1ccc(NC(=O)CN2C(=O)NC(C)(c3ccccc3)C2=O)cn1` (centres undefined), the inhibition is reported as -47.7% (inactive). In the case of `CC(C)N(C(=O)[C@H]1C[C@H](CC(=O)NC(C)(C)C)C(=O)N2CCc3c([nH]c4ccc(Cl)cc34)[C@]12C)C(C)C`, the inhibition is reported as 26.9% (inactive). For `CC(=O)Nc1ccc(SCC(=O)NC(=O)c2ccc(Cl)cc2)cc1`, the inhibition was 5.11% (inactive). With `N#Cc1c(-c2ccccc2)nc(SCc2cccc(C(F)(F)F)c2)[nH]c1=O` the inhibition was -18.7% (inactive). With `c1ccc(CNc2ncnc3[nH]ncc23)cc1` the inhibition was 14.2% (inactive). For `COC(c1ccccc1)(c1ccccc1)C(Oc1nc(C)cc(C)n1)C(=O)O` (centres undefined), the inhibition was 5.7% (inactive). In the case of `O=C(COc1ccc(-n2cnnn2)cc1)Nc1ccccc1Cl`, the inhibition is reported as 1.66% (inactive). In the case of `C=C1C(=O)[C@]23C[C@H]1CCC2[C@@]1(C)C(C[C@@H]3O)[C@](C)(C(=O)O)CC[C@@H]1O` (some centres undefined), the inhibition is reported as 29.4% (inactive). For `COC(=O)CN1C(=O)C(C)(C)Oc2ccc(C(=O)Nc3cccc(OC)c3)cc21`, the inhibition was 3.92% (inactive). With `Cc1ccc(C)c(N2CCN(C(=O)CCCCCn3c(=S)[nH]c4ccc(N5CCOCC5)cc4c3=O)CC2)c1` the inhibition was 87.2% (active). With `NC(=O)CSc1nnc(NC(=O)c2ccc(Br)o2)s1` the inhibition was -19.4% (inactive). In the case of `O=C(NC1=CC(=O)c2ccccc2C1=O)c1ccccc1`, the inhibition is reported as 93.6% (active). For `O=C(c1ccccc1)N1CCN(c2ccc([N+](=O)[O-])c(NCc3ccco3)c2)CC1`, the inhibition was 27.6% (inactive). With `Cn1nccc1C(=O)NC1CCCc2c1cnn2-c1ccc(F)cc1F` (centres undefined) the inhibition was 77.1% (inactive). For `CCCCCCNC(=O)O[C@H]1CN(C(=O)OC(C)C)N(C(=O)OC(C)C)[C@@H]2CN(S(=O)(=O)c3ccc(C)cc3)C[C@]12O`, the inhibition was -14.9% (inactive). In the case of `CC1(C)CC(=O)C=C(c2cccc3c2Oc2ccccc2S3)C1`, the inhibition is reported as 22.5% (inactive). For `O=C(Nc1cc2c3c(c1)C1CCCC1CN3CC1CCCC21)c1ccc([N+](=O)[O-])cc1` (centres undefined), the inhibition was 88.9% (active). For `O=C(CCS(=O)(=O)c1ccc2c(c1)NC(=O)CS2)NCc1ccccc1Cl`, the inhibition was -18.1% (inactive). In the case of `COc1cc(CNc2ncnc3c2ncn3[C@H]2CN(Cc3cccs3)C[C@@H](CO)O2)cc(OC)c1OC`, the inhibition is reported as -5.77% (inactive). In the case of `C[C@H]([C@@H](O)[C@@H](O)[C@@H](C)C(C)(C)C)[C@H]1CC[C@H]2C3CC[C@H]4C[C@H](OS(=O)(=O)O)[C@@H](OS(=O)(=O)O)C[C@]4(C)[C@H]3CC[C@]12C` (some centres undefined), the inhibition is reported as -9.66% (inactive). In the case of `Cc1cc(=O)oc2cc(OC(C)C(=O)Nc3ccc(N4CCOCC4)cc3)ccc12` (centres undefined), the inhibition is reported as 10% (inactive). With `COc1ccc(CNc2nccs2)cc1` the inhibition was -11% (inactive). With `CN(CC(=O)NCc1ccncc1)S(=O)(=O)c1ccc(Br)cc1` the inhibition was 7.05% (inactive). In the case of `C=CCC(CC=C)(C(N)=O)c1ccccc1`, the inhibition is reported as 1.2% (inactive). For `Cc1ncoc1C(=O)NCCC(c1ccccc1)c1ccccc1`, the inhibition was 17.9% (inactive). In the case of `Cc1ccc2nc(-c3ccc(Br)cc3)cn2c1`, the inhibition is reported as 23.5% (inactive). In the case of `CC(C)(CNC(=O)c1ccc(Cl)c(S(=O)(=O)N2CCc3ccccc3C2)c1)N1CCOCC1`, the inhibition is reported as 82.5% (active). For `C[n+]1cc(-c2ccccc2)oc1-c1ccccc1`, the inhibition was -76.7% (inactive). In the case of `COc1cc(F)ccc1-c1cc(C(=O)NCC2CCCCC2)[nH]n1`, the inhibition is reported as -10.1% (inactive). For `C/C(N)=C(/C#N)C(=O)COC(=O)C1CCN(C(=O)c2ccc(Cl)cc2)CC1`, the inhibition was 3.42% (inactive). With `Cc1cc(C)nc(S/C=C/C(=O)c2ccccc2)n1` the inhibition was 95.6% (active). For `Cc1c(Br)c([N+](=O)[O-])nn1CC(=O)Nc1sc2c(c1C(=O)OC(C)C)CCC(C)C2` (centres undefined), the inhibition was -5.32% (inactive). With `O=C(CSc1ncnc2c1nnn2Cc1ccc(F)cc1)NC1CCCC1` the inhibition was -2.06% (inactive). With `Cc1onc(-c2ccccc2Cl)c1C(=O)N(Cc1ccc(N(C)C)cc1)C(C)C` the inhibition was 15% (inactive). In the case of `Cc1ccccc1C(=O)N1CCN(c2ccc(NC(=O)c3cccs3)cc2)CC1`, the inhibition is reported as 23.5% (inactive). With `O=C1C(Cl)=C(Oc2ccccc2)C(=O)c2ccccc21` the inhibition was 96.1% (active). With `C/C=C(/C)C(=O)O[C@@H]1c2cc3c(c4c2[C@@]2(CO4)C(=O)C(OC)=C(OC)C=C2C[C@@H](C)[C@H]1C)OCO3` the inhibition was -16.2% (inactive). In the case of `CC1(C(=O)NS(=O)(=O)Cc2cccc(Cl)c2)CCN1C(=O)Cc1ccc(Cl)cc1Cl` (centres undefined), the inhibition is reported as 18.9% (inactive). For `Cc1ccsc1CNn1cnnc1SCc1ccccc1F`, the inhibition was 5.38% (inactive). For `COc1ccc(CN2CCOC2=O)cc1OC`, the inhibition was 15.9% (inactive). With `Cc1cccc(C(=O)Nc2nnc(S(=O)(=O)N3CCCCCC3)s2)c1` the inhibition was -6.34% (inactive). With `O=C(NCCCN1CCCCC1)C1CCCN(c2ncnc3c2nc2n3CCCCC2)C1` (centres undefined) the inhibition was 2.4% (inactive). With `COc1ccc(CC(N)c2csc(NC(=O)Nc3ccc(C(C)C)cc3)n2)cc1` (centres undefined) the inhibition was 96.6% (active). For `O=C(CSc1cccc2cccnc12)N/N=C/c1cccnc1`, the inhibition was 20.8% (inactive). In the case of `CCOc1ccc(-n2c(O)c(/C=N/Nc3nc(C)cc(C)n3)c3ccccc3c2=O)cc1`, the inhibition is reported as 90.6% (active). With `CN(CC(=O)Nc1cccc(F)c1)C(=O)C1=COCCO1` the inhibition was -7.61% (inactive).

— PubChem BioAssay AID588674 (Broad Institute, 2011)
